Laboratory results reported in PubChem BioAssay.
Calls of active or inactive are those of the source. Unless noted, the rule behind the calls is not given here.

How the values were obtained:
[1] = compound effects on lung adenocarcinoma cell viability – A549, calcein-AM fluorescence, 48 h, basal, profiling panel (AID 1162); details: higher = more signal; note: test concentration not given here
[2] = compound effects on differentiated 3T3-L1 adipocyte viability – cell-based, 3T3-L1 adipocytes, calcein-AM fluorescence, 48 h, basal, profiling panel (AID 1163); details: 3T3-L1 adipocytes viability, higher = more signal; note: test concentration not given here
[3] = compound effects on hepatocellular carcinoma cell viability – HepG2, calcein-AM fluorescence, 48 h, basal, profiling panel (AID 1164); details: higher = more signal; note: test concentration not given here
[4] = compound effects on multiple myeloma cell viability – MM1S, calcein-AM fluorescence, 48 h, basal, profiling panel (AID 1165); details: higher = more signal;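 note: viability of MM1S multiple myeloma cells under basal unstimulated conditions; test concentration not given here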
[5] = calcein-AM signal in unstimulated myeloma cells – cell-based, calcein-AM fluorescence, 48 h, PK04 Diversity Set, profiling panel (AID 1166); details: RPMI8226 myeloma viability, higher = more signal;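 note: cells grown under basal conditions without added stimulus; test concentration not given here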
[6] = JC-1 mitochondrial signal, unstimulated HepG2 cells – cell-based, JC-1 fluorescence, 24 h, 100 nL compound, profiling panel (AID 1167); details: HepG2 mitochondrial potential, higher = more signal; note: test concentration not given here
[7] = JC-1 mitochondrial signal, unstimulated adipocytes – cell-based, JC-1 fluorescence, 3T3-L1 adipocytes, 24 h, 100 nL compound, profiling panel (AID 1168); details: JC-1 mitochondrial fluorescence, higher = more signal, called active from +8 up or from −8 down; note: test concentration not given here
[8] = JC-1 mitochondrial signal, unstimulated myeloma cells – cell-based, JC-1 fluorescence, RPMI8226, 24 h, 100 nL compound, profiling panel (AID 1169); details: JC-1 mitochondrial potential fluorescence, higher = more signal; note: test concentration not given here
[9] = JC-1 mitochondrial signal, unstimulated MM1S myeloma – cell-based, JC-1 fluorescence, 24 h, 100 nL compound, profiling panel (AID 1170); details: MM1S mitochondrial potential, higher = more signal; note: test concentration not given here
[10] = resazurin metabolic signal in A549 cells – cell-based, resazurin fluorescence, 24 h, PK04 Diversity Set, profiling panel (AID 1171); details: A549 viability, higher = more signal, called active from +8 up or from −8 down; note: test concentration not given here
[11] = resazurin metabolic signal in HepG2 cells – cell-based, resazurin fluorescence, 24 h, PK04 Diversity Set, profiling panel (AID 1172); details: HepG2 viability, higher = more signal; note: test concentration not given here
[12] = budding yeast growth changes without added modifier – OD600, strain BY4716, 24 h, basal condition, primary screen (AID 1173); details: S. cerevisiae BY4716 growth, OD600, 24 h; higher = more signal, called active from +8 up or from −8 down
[13] = viability profiling in MM1S myeloma cells – cell-based, resazurin fluorescence, basal, 24 h, PK04 Diversity Set, profiling panel (AID 1174); details: higher = more signal, called active from +8 up or from −8 down; note: test concentration not given here
[14] = target: Dihydroorotate dehydrogenase (quinone), mitochondrial (Plasmodium falciparum (isolate 3D7)) (UniProt Q08210); assay: inhibition of P. falciparum DHODH – biochemical, C-terminal His tag, absorbance 600 nm, primary screen (AID 1175); details: PfDHODH enzyme, DCIP absorbance 600 nm; higher = more signal, called active from +8 up or from −8 down;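 note: recombinant parasite enzyme with a five histidine tag at its C terminus; test concentration not given here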
Chain of Dihydroorotate dehydrogenase (quinone), mitochondrial (Plasmodium falciparum (isolate 3D7)) (Q08210 whole entry, looked up): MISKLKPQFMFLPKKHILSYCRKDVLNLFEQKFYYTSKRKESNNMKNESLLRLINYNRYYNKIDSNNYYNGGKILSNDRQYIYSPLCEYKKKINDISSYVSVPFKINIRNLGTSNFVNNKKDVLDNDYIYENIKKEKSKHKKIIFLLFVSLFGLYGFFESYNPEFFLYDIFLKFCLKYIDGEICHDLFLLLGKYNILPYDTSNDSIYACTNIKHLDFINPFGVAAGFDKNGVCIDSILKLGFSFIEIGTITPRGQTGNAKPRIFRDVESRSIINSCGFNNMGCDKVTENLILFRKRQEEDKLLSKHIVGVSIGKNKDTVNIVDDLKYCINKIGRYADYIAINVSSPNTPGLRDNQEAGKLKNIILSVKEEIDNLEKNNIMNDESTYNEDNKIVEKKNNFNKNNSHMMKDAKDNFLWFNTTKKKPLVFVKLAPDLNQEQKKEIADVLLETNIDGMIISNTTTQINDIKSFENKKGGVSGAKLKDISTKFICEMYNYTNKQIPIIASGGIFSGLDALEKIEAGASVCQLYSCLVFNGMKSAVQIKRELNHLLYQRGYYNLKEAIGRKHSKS

[15] = inhibition of PAO1 biofilm formation – strain PAO1, LB-PBS medium, absorbance 600 nm, primary screen (AID 1176); note: test concentration not given here; details: P. aeruginosa PAO1 growth/biofilm, A600, 12 h; higher = more signal
[16] = growth modulation of vineyard yeast isolate – strain RM11-1a, OD600, basal, 24 h, primary screen (AID 1177);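 note: cultures grown under basal conditions with no added stressor; test concentration not given here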; details: S. cerevisiae RM11-1a growth, OD600, 24 h; higher = more signal, called active from +8 up or from −8 down
[17] = growth of efflux-deficient E. coli DRC39 – strain DRC39, OD650, 24 h, E. coli filamentation inducers, primary screen (AID 1178);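 note: growth measured as culture turbidity by optical density at 650 nm; test concentration not given here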; details: E. coli DRC39 acrAB, higher = more signal, called active from +8 up or from −8 down
[18] = growth of efflux-deficient E. coli DRC39 – strain DRC39, OD650, 48 h, E. coli filamentation inducers, primary screen (AID 1179);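 note: screen aims at cell division blockers that make cells filament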; details: E. coli DRC39 delta-acrAB growth, higher = more signal, called active from +8 up or from −8 down
[19] = viability profiling in RPMI8226 myeloma cells – cell-based, resazurin fluorescence, basal, 24 h, PK04 Diversity Set, profiling panel (AID 1180); details: higher = more signal;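 note: RPMI8826 multiple myeloma cell line at 5000 cells per well; test concentration not given here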
[20] = target: E3 ubiquitin-protein ligase XIAP (Homo sapiens) (UniProt P98170); assay: small molecules binding XIAP protein – biophysical, small-molecule microarray, fluorescence 635 nm, primary screen (AID 1181); details: higher = more signal;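 note: score merges 667 nm emission and signal to noise over triplicate slides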
Chain of E3 ubiquitin-protein ligase XIAP (Homo sapiens) (P98170 whole entry, looked up): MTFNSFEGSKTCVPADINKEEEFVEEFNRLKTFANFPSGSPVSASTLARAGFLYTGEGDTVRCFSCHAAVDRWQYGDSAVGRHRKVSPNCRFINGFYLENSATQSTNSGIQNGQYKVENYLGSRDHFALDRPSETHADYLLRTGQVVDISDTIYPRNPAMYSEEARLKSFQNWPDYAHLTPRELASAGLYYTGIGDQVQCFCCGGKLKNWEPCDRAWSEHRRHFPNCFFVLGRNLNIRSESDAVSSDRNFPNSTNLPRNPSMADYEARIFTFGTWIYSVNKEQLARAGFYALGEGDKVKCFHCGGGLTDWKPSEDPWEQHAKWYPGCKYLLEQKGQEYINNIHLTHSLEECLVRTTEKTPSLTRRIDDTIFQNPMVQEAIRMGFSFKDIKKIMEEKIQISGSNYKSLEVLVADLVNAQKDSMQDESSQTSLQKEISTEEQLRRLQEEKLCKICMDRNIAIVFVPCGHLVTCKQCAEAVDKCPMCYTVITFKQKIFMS

| SMILES | z-score [1] | z-score [2] | z-score [3] | z-score [4] | z-score [5] | z-score [6] | z-score [7] | z-score [8] | z-score [9] | z-score [10] | z-score [11] | z-score [12] | z-score [13] | composite z-score [14] | z-score [15] | z-score [16] | z-score [17] | z-score [18] | z-score [19] | composite z-score [20] |
| --- | --- | --- | --- | --- | --- | --- | --- | --- | --- | --- | --- | --- | --- | --- | --- | --- | --- | --- | --- | --- |
| COc1cccc(C)c1NC(=O)O[C@H]1[C@H](OC(=O)Nc2ccc3c(c2)OCO3)[C@H](OC(=O)Nc2ccc3c(c2)OCO3)[C@@H](OC)O[C@@H]1CO | -0.934 | 0.372 | -0.997 | -1.62 | -1.82 | -0.514 | 0.308 (inactive) | -0.136 | -0.724 | -0.654 (inactive) | -0.73 | 1.27 (inactive) | -0.494 (inactive) | -0.713 (inactive) | 0.606 (inactive) | 1.6 (inactive) | 0.84 (inactive) | -0.0834 (inactive) | -0.708 | 1.64 |
| COC(=O)C[C@H]1O[C@]2(C(=O)N(C)c3ccccc32)[C@@H](C)[C@@H]1[Si](C)(C)c1ccccc1 | -0.843 | 1.01 | -1.05 | -0.344 | -0.0598 | -0.57 | 0.611 (inactive) | -0.0109 | 0.425 | 1.38 (inactive) | 1.45 | -2.07 (inactive) | 0.317 (inactive) | -0.343 (inactive) | -1.24 (inactive) | -0.136 (inactive) | 0.709 (inactive) | -0.106 (inactive) | 1.22 | 0.135 |
| COc1ccc(C(=O)Nc2cccc(CN3C(=O)[C@]4(O[C@H](CC(=O)N(CCO)Cc5ccccc5)[C@@H]([Si](C)(C)c5ccc(OC)cc5)[C@@H]4C)c4ccccc43)c2)cc1 | -0.983 | 0.385 | -0.801 | -0.829 | -3.92 | 0.52 | 1.3 (inactive) | -0.877 | -1.51 | -1.51 (inactive) | -0.754 | 0.404 (inactive) | -1.87 (inactive) | -1.92 (inactive) | 0.769 (inactive) | 3.54 (inactive) | 1.46 (inactive) | 0.852 (inactive) | -1.52 | 1.38 |
| [N-]=[N+]=NCc1ccccc1C[C@@]1(C(=O)NCCN2CCOCC2)N=C(c2ccc(OCCCO)cc2)O[C@@H]1c1ccccc1 | 0.0171 | -0.221 | -1.04 | -2.72 | -1.99 | -0.3 | 0.556 (inactive) | -1.18 | -0.956 | -0.112 (inactive) | -0.419 | -2.05 (inactive) | -0.909 (inactive) | 0.742 (inactive) | -0.0025 (inactive) | -0.411 (inactive) | 0.594 (inactive) | -0.959 (inactive) | -1.02 | 0.0297 |
| C=C(/C=C\CNS(=O)(=O)c1ccc(C)cc1)[C@H](O)[C@H]1CCCN1S(=O)(=O)c1ccccc1[N+](=O)[O-] | -0.635 | 0.186 | -1.3 | -3.14 | -1.51 | -3.05 | -0.955 (inactive) | -0.938 | -0.671 | 0.0403 (inactive) | -0.527 | 0.487 (inactive) | -0.943 (inactive) | 1.57 (inactive) | 1.21 (inactive) | 2.53 (inactive) | 1.12 (inactive) | -0.23 (inactive) | -0.851 | -0.0448 |
| O=C1N(Cc2ccccc2)Cc2ccccc2C[C@@]12COC(c1ccc(OCCCO)cc1)=N2 | -1.62 | 1.06 | 0.325 | -3.63 | -4.39 | -0.641 | 0.172 (inactive) | -1.18 | -1.91 | -2.8 (inactive) | 0.775 | 0.842 (inactive) | -8.43 (active) | 0.719 (inactive) | -0.289 (inactive) | 4.69 (inactive) | 1.42 (inactive) | 0.0613 (inactive) | -2.81 | -0.124 |
| Cc1ccc(S[C@]2(C(=O)NCCN3CCOCC3)CC(=O)N(C(C)C)[C@@H]2c2ccc(CO)cc2I)cc1 | 2.91 | 0.557 | 2.66 | -2.39 | -1.47 | 1.64 | 0.604 (inactive) | -1.01 | -0.635 | -1.13 (inactive) | 0.124 | -3.26 (inactive) | -2.29 (inactive) | -2.11 (inactive) | 0.553 (inactive) | -2.93 (inactive) | 1.16 (inactive) | 1.65 (inactive) | -1.83 | -0.0304 |
| CC(C)c1ccc(NN2C(C(O)c3ccccc3)C=CC3C(=O)N(c4ccccc4)C(=O)C32)cc1 (stereo not given) | 1.53 | -1.6 | 1.22 | -0.168 | 0.159 | -1.13 | 0.821 (inactive) | -0.197 | -0.906 | 0.235 (inactive) | 0.685 | -1.79 (inactive) | -2.57 (inactive) | 1.25 (inactive) | 1.16 (inactive) | 1.58 (inactive) | 0.493 (inactive) | 0.289 (inactive) | 0.039 | -0.0669 |
| CCOC(=O)C[C@H]1[C@H](OC(=O)Cc2ccc3c(c2)OCO3)[C@@H](NC(=O)CC(C)C)c2cc(OCCCO)ccc2N1C(=O)c1ccc2ccccc2n1 | 0.415 | 1.37 | -0.236 | 0.383 | -0.577 | 0.218 | 0.0499 (inactive) | 0.01 | -0.659 | 0.194 (inactive) | 0.0081 | -1.8 (inactive) | -0.0432 (inactive) | -1.94 (inactive) | -1.53 (inactive) | -0.0738 (inactive) | 0.57 (inactive) | -0.0185 (inactive) | -0.255 | 0.514 |
